High-throughput results from PubChem.
MEKK2 mut-MEK5: MEK5 binding signal on mutant MEKK2 PB1, primary screen, biochemical, multiplex bead flow cytometry, Alexa488-MEK5; Alexa488-MEK5 binding to MEKK2 mutant; percent response, % at 10 µM; 290,000 compounds, 0.35% hits; AID 1530, 2009; in the data active = percent response above about 24%, passing the limit was not always enough
Rce1 inh: yeast Rce1p protease inhibitors, primary screen, biochemical, fluorescence, cell-free homogeneous; 290,000 compounds, 0.27% hits; yeast membranes, quenched prenylated peptide cleavage fluorescence; CAAX prenyl protease 2 (Saccharomyces cerevisiae (strain ATCC 204508 / S288c)), Q03530; calls only;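 active = fall in fluorescence gain of 50% or more versus controls, with final raw signal at or below 3038400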;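 note: plate controls were neutral control wells for no effect and wells lacking membranes for full effect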
Target sequence (Q03530 whole entry, looked up): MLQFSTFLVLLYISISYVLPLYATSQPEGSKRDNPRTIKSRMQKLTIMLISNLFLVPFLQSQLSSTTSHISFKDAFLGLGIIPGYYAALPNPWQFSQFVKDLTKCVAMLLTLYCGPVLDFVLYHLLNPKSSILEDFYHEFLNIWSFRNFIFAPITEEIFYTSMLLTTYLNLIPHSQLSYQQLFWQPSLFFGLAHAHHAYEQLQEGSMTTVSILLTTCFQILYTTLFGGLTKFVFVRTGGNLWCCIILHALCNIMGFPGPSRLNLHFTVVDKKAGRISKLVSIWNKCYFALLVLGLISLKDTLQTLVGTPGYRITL
UBC13 polyUb: UBC13 polyubiquitin chain formation inhibitors, primary screen, biochemical, TR-FRET, uHTS | inhibition, % at 20 µM | 330,000 compounds, 0.47% hits | AID 485273, 2010; in the data active = inhibition above about 45%, passing the limit was not always enough
Target sequence (P61088 whole entry, looked up): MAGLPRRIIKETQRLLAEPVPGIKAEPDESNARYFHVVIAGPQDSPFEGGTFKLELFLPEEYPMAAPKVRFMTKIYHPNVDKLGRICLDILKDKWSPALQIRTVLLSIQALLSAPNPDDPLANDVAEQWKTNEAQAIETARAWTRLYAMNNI
MEKK3 PB1 HTS: modulators of MEKK3-MEK5 PB1 binding, primary screen, biochemical, wildtype MEKK3, multiplex bead flow cytometry, Alexa488-MEK5; Mitogen-activated protein kinase kinase kinase 3 (Homo sapiens), Q99759; bead-based flow cytometry, Alexa488-MEK5 binding to MEKK3; actives lie on both sides; 0 = blocked by unlabeled MEK5, 100 = vehicle; binding response (% of control), % at 10 µM; 290,000 compounds, 1.4% hits; AID 1529, 2009;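 active = binding response more than 3 SD above or below the average of its plate-row segment, actives on both sides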;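 note: Alexa488 bead fluorescence after subtracting the streptavidin-only scavenger bead signal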
MEKK2wt PB1 HTS: modulators of MEK5 binding to wildtype MEKK2, primary screen, biochemical, multiplex bead flow cytometry, Alexa488-MEK5; Mitogen-activated protein kinase kinase kinase 2 (Homo sapiens), Q9Y2U5; 290,000 compounds, 1.1% hits; Alexa488-MEK5 binding to MEKK2 WT; actives lie on both sides; binding response (% of control), % at 10 µM; in the data active = binding response below about 67% or above about 130%
MEKK2wt confirm: modulators of MEK5 binding to wildtype MEKK2, confirmation, biochemical, single concentration, multiplex bead flow cytometry | shares compounds with MEKK3 PB1 HTS | Alexa488-MEK5 binding to MEKK2 WT; actives lie on both sides | binding response (% of control), % at 10 µM | 5,900 compounds, 2.4% hits | AID 1892, 2009; in the data active = binding response below about 16% or above about 210%; inactive = in between
MEKK2mut-MEK5: mutant MEKK2 PB1-MEK5 binding signal retest – biochemical, single concentration, multiplex bead flow cytometry, confirmation | shares compounds with MEKK3 PB1 HTS | Alexa488-MEK5 binding to MEKK2 mutant | percent response, % at 10 µM | 5,900 compounds, 2% hits | AID 1893, 2009; in the data active = percent response mostly above about 71%, no sharp cut-off; inactive = mostly below about 38%;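 note: higher means compound restores mutant binding toward wildtype level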
MEKK3-MEK5 inh: MEKK3 wild-type PB1 binding to MEK5, inhibitors, confirmation, biochemical, bead multiplex flow cytometry, single concentration, wildtype. binding response (% of control), % at 10 µM. Alexa488-MEK5 binding to MEKK3; stronger effect = lower value. 5,900 compounds, 1.8% hits. shares compounds with MEKK3 PB1 HTS;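 active = binding response below 72% of control, or above a set upper limit, though filed actives all read lower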;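 note: 100% = DMSO only wells and 0% = binding blocked by excess unlabeled MEK5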
Numbers without * were called inactive; i = inactive; x = no result given; + = active, no number; [ ] = dose if it differs, or a comment. Shown are actives, neighbours in structure and some others; about 2.5% of the full set was active somewhere.

SMILES	MEKK2 mut-MEK5	Rce1 inh	UBC13 polyUb	MEKK3 PB1 HTS	MEKK2wt PB1 HTS	MEKK2wt confirm	MEKK2mut-MEK5	MEKK3-MEK5 inh
Cc1ccc(CN2CCC(c3cc(-c4ccc(Cl)cc4)n[nH]3)CC2)cc1	27*	i	24	106	167*	155	32	109
Cc1ccc(C(=O)CSc2ccc(-c3ccncc3)nn2)cc1	-6	i	11	97	97	x	x	x
Nc1ccc(N)c(C(=O)O)c1	-58	i	29	47*[inhibitor]	25*[inhibitor]	57	-20	57*
CN(C)c1ncc(C2=C(Cl)C(=O)C(N3CCCC3)=C(Cl)C2=O)s1	-6	i	-57	87	89	x	x	x
CN1CCN(c2ccc(CNS(=O)(=O)c3ccsc3)cc2)CC1	-12	i	7	82	85	x	x	x
C[C@@H]1CN=C2N(CCNC(=O)CCC3CCCCC3)[C@H](Cc3ccc(O)cc3)CN21	21	i	14	108	129	x	x	x
Cc1cc(C)nc(-n2ncc3c2CC(c2ccccc2C)CC3=O)n1 (stereo unspecified)	0	i	7	137*	103	103	0	102
Cc1nc(-c2ccccn2)nc(SCC(=O)N2CCOCC2)c1Cl	29	i	-15	129*	114	102	-3	105
CCOC(=O)C(NCc1ccco1)(NC(=O)c1ccccc1)C(F)(F)F (stereo unspecified)	5	i	-4	133*	130	108	4	106
CCOC(=O)C1CCCCN1S(=O)(=O)c1cc2c(cc1C)NC(=O)CO2 (stereo unspecified)	-1	i	4	97	98	x	x	x
C[C@H](NC(=O)c1nc[nH]c1C(=O)NC1CCN(C(=O)OC(C)(C)C)CC1)C(=O)OC(C)(C)C	-44	i	6	1.0*[inhibitor]	-5.0*[inhibitor]	101	-2	99
COc1ccc(OC)c(C2C=C(c3ccc(C)c(C)c3)Nc3nnnn32)c1 (stereo unspecified)	-47	i	4	1.0*[inhibitor]	0.0*[inhibitor]	96	1	104
CCC1(C)Cc2c(C#N)c(N)sc(=S)c2CO1 (stereo unspecified)	-5	i	2	95	60*[inhibitor]	82	-10	98
O=S(=O)(NCc1ccccn1)c1ccc(Cl)s1	2	i	-2	100	106	x	x	x
COc1ccc(/C=N/Nc2cc(N3CCCC3)nc(N3CCCC3)n2)cc1	4	i	-12	130*	142*	160	33	108
COc1ccccc1N(CC1CO1)S(=O)(=O)c1ccc(C)cc1 (stereo unspecified)	-3	i	5	104	100	x	x	x
Cc1ccc(S(=O)(=O)N2CCOC2CNC(=O)C(=O)NCCN(C)C)cc1 (stereo unspecified)	4	i	9	100	105	x	x	x
COc1ccc(/C=N/NC(=O)CSCC(=O)Nc2ccccc2)cc1OC	5	i	0	100	102	x	x	x
Cc1cc(N2CCN(C)CC2)nc2ccc(NC(=S)N3CCCCCC3)cc12	10	i	14	100	127	x	x	x
OCCC1CN(Cc2cccn2-c2ncccn2)CCN1CCc1ccccc1 (stereo unspecified)	14	i	6	108	112	x	x	x
COC(=O)CCC(=O)OC1(C)C(=O)C=C2C=C(C3CC3)N(C3CCCC3)C=C2C1=O (stereo unspecified)	4	i	-78	122	149*	100	7	104
COC(=O)C1CCC(C)(C(=O)Nc2ccccc2)C1(C)C (stereo unspecified)	-20	i	7	3.0*[inhibitor]	3.0*[inhibitor]	102	3	100
CCCCN(C)CCNC(=O)C(=O)c1c(C)[nH]c2ccccc12	-4	i	24	75*[inhibitor]	84	99	-4	101
Cc1[nH]n(-c2ccc([N+](=O)[O-])cc2)c(=O)c1C=NCCc1c(C)[nH]c2ccccc12	0	i	-8	133*	107	91	-7	86
O=CNCC(=O)NC1CCCCCC1	-7	i	0	79*[inhibitor]	84	97	-6	100
SMILES	MEKK2 mut-MEK5	Rce1 inh	UBC13 polyUb	MEKK3 PB1 HTS	MEKK2wt PB1 HTS	MEKK2wt confirm	MEKK2mut-MEK5	MEKK3-MEK5 inh
CCCN(C1CCS(=O)(=O)C1)S(=O)(=O)c1cc(OC)ccc1OC (stereo unspecified)	x	x	-14	x	x	x	x	x
COC(=O)c1ccc(NC(=O)c2nc(S(=O)(=O)Cc3cccc(C)c3)ncc2Cl)cc1	-1	i	15	100	101	x	x	x
Cn1c(/C=C(\C#N)C(N)=S)ccc1-c1ccc(Br)cc1	-6	x	x	86	62*[inhibitor]	74	-16	100
COC(=O)N/N=C(C)/C=C/c1ccccc1	0	x	-5	103	105	x	x	x
Cc1ccc2cc(/C=C3\N=C(c4ccccc4)OC3=O)c(N3CCOCC3)nc2c1	-11	i	-27	75*[inhibitor]	28*[inhibitor]	57	-22	93
S=C(NCCCN1CCOCC1)N1CCN(c2nc(-c3ccc(Cl)cc3)cs2)CC1	47	x	24	109	163*	169	43	112
Cc1[nH]c2ccccc2c1C(=O)C(=O)NCCCc1ccccc1	9	i	-5	106	109	x	x	x
COc1ccc(C(C(=O)NC2CCCC2)N(Cc2cccnc2)C(=O)c2snc(C(N)=O)c2N)cc1 (stereo unspecified)	5	i	18	104	104	x	x	x
Cc1cccc(C(=O)N(Cc2nc3ccccc3c(=O)[nH]2)C2CCCC2)c1	-11	i	9	100	89	x	x	x
CCCCN(C)CC(O)Cn1cc(/C=C/C(=O)c2ccc(OCC)cc2)c2ccccc21 (stereo unspecified)	62*	i	26	108	200*	169	42	101
Cc1ccccc1N(CC(=O)N1CCCCCC1)S(C)(=O)=O	13	i	-8	104	112	x	x	x
C=CCNC(=O)c1ccc(N(Cc2ccc(Cl)cc2)S(C)(=O)=O)cc1	4	i	1	96	102	x	x	x
Clc1cccc(CN2CCN(Cc3nc(CCc4ccccc4)no3)CC2)c1	0	i	11	103	102	x	x	x
